Vaccinia pol inh: inhibitors of vaccinia virus processive DNA synthesis (E9 polymerase); actives 0.94% (n = 46,000); normalized absorbance, % (test concentration not listed); in vitro processive DNA synthesis, absorbance read-out; stronger effect = lower value; in the data active means normalized absorbance mostly below about 85%, no sharp cut-off; inactive means mostly above about 86%
The depositor's hits bear a star. This excerpt belongs to a sample that is enriched for hits.

What do the screens show for `Oc1c(Cl)cc(Cl)cc1C(O)(C(F)(F)F)C(F)(F)F`?
Vaccinia pol inh: 84*

What do the screens show for `O=C(Nn1ncc2ccccc21)c1ccccc1`?
Vaccinia pol inh: 99

How did O=C(O)CNS(=O)(=O)/C=C/c1ccccc1 do in these assays?
Vaccinia pol inh: 100

Results for CCn1c2ccccc2c2cc(C=Nc3ccc(C)cc3O)ccc21 ?
Vaccinia pol inh: 91

How did Cc1ccc2cc3c(nc2c1)-c1ccccc1C3=NC1CCCCC1 do in these assays?
Vaccinia pol inh: 101

What do the screens show for `CNC(=O)C1CCCN(c2nn3cc(-c4ccc(OC)cc4)nc3s2)C1` (stereo unspecified)?
Vaccinia pol inh: 77

What do the screens show for `COC(=O)CSC1=C(C#N)C(=O)NC(/C=C/c2ccccc2)S1` (stereo unspecified)?
Vaccinia pol inh: 94

Results for CCOc1ccc(-c2nc3ccc(Br)cc3c(C(=O)O)c2C)cc1 ?
Vaccinia pol inh: 101

Results for O=C1c2ccccc2-c2onc3c(Br)cc(NCc4ccccc4)c1c23 ?
Vaccinia pol inh: 99

What do the screens show for `Cc1cc(C)nc(/N=C(\N)Nc2ccccc2)n1`?
Vaccinia pol inh: 41*

How did O=C(CSc1nc(-c2ccccc2)nc2c1CCCC2)N1CCCCC1 do in these assays?
Vaccinia pol inh: 110

How did Cn1c(=O)oc2cc(S(=O)(=O)NCCCN3CCN(c4cccc(Cl)c4)CC3)ccc21 do in these assays?
Vaccinia pol inh: 102

How did OCCN(CCO)CC(O)Cn1c2ccccc2c2ccccc21 (stereo unspecified) do in these assays?
Vaccinia pol inh: 77*

Results for COc1ccc(-c2cc(NC(=O)N3CCc4ccccc4C3)c3ccccc3n2)cc1 ?
Vaccinia pol inh: 100

How did CCOC(=O)CN(c1ccccc1)C1SC(=O)N(Cc2cccc(C(=O)O)c2)C1=O (stereo unspecified) do in these assays?
Vaccinia pol inh: 100

What do the screens show for `CC(C)(CO)NCC(O)Cn1c2ccccc2c2ccccc21` (stereo unspecified)?
Vaccinia pol inh: 65*

What do the screens show for `CCN(CC)CC(O)COC1C2CC3CC(C2)CC1C3` (stereo unspecified)?
Vaccinia pol inh: 87

What do the screens show for `COc1ccc(-c2cc(=Nc3ccc(OC)c(OC)c3)c3ccccc3o2)cc1`?
Vaccinia pol inh: 94

What do the screens show for `O=C1NC(=Nc2cccc(C(=O)O)c2)S/C1=C/c1ccc(-c2ccc(C(=O)O)cc2)o1`?
Vaccinia pol inh: 29*

What do the screens show for `Cc1ccc(N2C(=O)/C(=C3/C(=O)N(C)c4ccccc43)SC2=S)cc1`?
Vaccinia pol inh: 101

What do the screens show for `O=C1Nc2ccccc2/C1=C/C=C/c1ccco1`?
Vaccinia pol inh: 66*

Results for O=C(O)CSCC(=O)Nc1cc(C(F)(F)F)ccc1N1CCCC1 ?
Vaccinia pol inh: 100

Results for Cc1cc(SCC(=O)Nc2ccccc2)c2ccccc2n1 ?
Vaccinia pol inh: 102

Results for COc1cccc2c3c(c(C)nc12)CCS3 ?
Vaccinia pol inh: 84

What do the screens show for `Cc1cc(-c2nc(-c3ccnn3S(=O)(=O)c3cccc(C(F)(F)F)c3)cs2)no1`?
Vaccinia pol inh: 101

How did CCSc1nc2ccccc2n1CC(=O)O do in these assays?
Vaccinia pol inh: 101

Results for N/C(=N\S(=O)(=O)c1ccc(Cl)cc1)N1CCSCC1 ?
Vaccinia pol inh: 106

What do the screens show for `CCCCn1c(N)c(C#N)c2nc3ccccc3nc21`?
Vaccinia pol inh: 95

How did O=C1NC(=O)C(Cc2ccc(C(=O)O)cc2)S1 (stereo unspecified) do in these assays?
Vaccinia pol inh: 120

Results for COc1ccc(-c2cc(=O)c3cc(OC(=O)c4ccc(OC)c(OC)c4)ccc3o2)cc1 ?
Vaccinia pol inh: 99

Results for CC(C)(C)c1csc(-c2ccc(-c3cccs3)s2)n1 ?
Vaccinia pol inh: 100

What do the screens show for `N#Cc1c(/N=C/c2ccccc2O)oc(-c2ccco2)c1-c1ccco1`?
Vaccinia pol inh: 98

Results for O=C(O)CNC(=O)c1ccco1 ?
Vaccinia pol inh: 92

Results for CCCOC(=O)CN1C(=O)/C(=C/c2ccccc2)SC1=S ?
Vaccinia pol inh: 86

What do the screens show for `CC1=CC(C)(C)N=C(Nc2nc(C)c3cc(C)cc(C)c3n2)N1`?
Vaccinia pol inh: 50*

How did CCOC(=O)C1=C(N)C(=O)N(CCCN2CCOCC2)C1 do in these assays?
Vaccinia pol inh: 100

Results for CCN1/C(=c2/sc3nc4ccccc4n3c2=O)Sc2ccc(OC)cc21 ?
Vaccinia pol inh: 99

What do the screens show for `CCSC1=NC(C)(C)C=C(C)N1`?
Vaccinia pol inh: 118

How did COC(=O)c1cc2ccc3c(c2oc1=O)CN(Cc1ccccc1)CO3 do in these assays?
Vaccinia pol inh: 105

How did CC1CN(c2oc(-c3ccccc3F)nc2C#N)CC(C)O1 (stereo unspecified) do in these assays?
Vaccinia pol inh: 101

How did CCCC(=O)Oc1c(Sc2ccccc2)c(C)nn1-c1ccccc1 do in these assays?
Vaccinia pol inh: 86

How did Cc1ccc2[nH]c(=O)c(CN(C3CCCCC3)S(=O)(=O)c3ccccc3)cc2c1 do in these assays?
Vaccinia pol inh: 101

How did Cc1nnc(SCc2ccc(F)cc2Cl)c2cc3occc3n12 do in these assays?
Vaccinia pol inh: 72*

How did Cc1ccc(OCC(=O)Oc2ccccn2)cc1 do in these assays?
Vaccinia pol inh: 100

How did CCN(Cc1ccccc1)c1ccc(/C=N/n2cnnc2)cc1 do in these assays?
Vaccinia pol inh: 104

What do the screens show for `COc1cccc(CNC(=O)c2cnc(OC)cc2C(F)(F)F)c1`?
Vaccinia pol inh: 101

What do the screens show for `C=C1C(C(=O)NCc2ccco2)C1C(=O)NCc1ccco1` (stereo unspecified)?
Vaccinia pol inh: 56*

What do the screens show for `Cc1c(C(=O)/C=C/N(C)C)nnn1-c1cc(Cl)ccc1Cl`?
Vaccinia pol inh: 110

How did CC1CC(=O)c2cnc(N3CCc4ccccc43)nc2C1 (stereo unspecified) do in these assays?
Vaccinia pol inh: 100

How did O=C(Nc1ccc(I)cc1)C1(S(=O)(=O)c2ccc(Cl)cc2)CC1 do in these assays?
Vaccinia pol inh: 105

How did CCc1cc(=O)oc2cc(C)c3c(-c4ccccc4)coc3c12 do in these assays?
Vaccinia pol inh: 99

What do the screens show for `CN1C(=O)/C(=C/c2cn(CC(=O)O)c3ccccc23)c2ccccc21`?
Vaccinia pol inh: 73*

What do the screens show for `Cc1nc2ccccn2c1-c1ccnc(=S)[nH]1`?
Vaccinia pol inh: 98

What do the screens show for `Cc1ccc(-c2ccc(N)cc2)cc1`?
Vaccinia pol inh: 93

What do the screens show for `Cc1ccc2oc(-c3ccccc3)cc(=NCCN3CCOCC3)c2c1`?
Vaccinia pol inh: 72*

How did N#CN(Cc1ccccc1Cl)Cc1ccccc1Cl do in these assays?
Vaccinia pol inh: 101

What do the screens show for `COc1ccccc1N1CCN(C(=O)c2ccc(/C=C3\Oc4ccccc4NC3=O)cc2)CC1`?
Vaccinia pol inh: 96

Results for CCN1CCN(C(=O)NC(C(=O)NC2C(=O)N3C(C(=O)O)=C(CSc4nnnn4C)CSC23)c2ccc(O)cc2)C(=O)C1=O (stereo unspecified) ?
Vaccinia pol inh: 102

What do the screens show for `CCCC1=C(C(=O)OCC)C(c2cc(Br)c(O)c(OC)c2)NC(=O)N1` (stereo unspecified)?
Vaccinia pol inh: 100

Results for COc1ccc(CNC(=O)c2cn(CC(C)C)c(=O)c3cc(OC)c(OC)cc23)cc1 ?
Vaccinia pol inh: 98

What do the screens show for `CNN1C(=O)c2cccc3cccc(c23)C1=O`?
Vaccinia pol inh: 64*

What do the screens show for `Cc1c(OCC(=O)NC2CCCC2)ccc2c1oc(=O)c1ccccc12`?
Vaccinia pol inh: 103

Results for C=CCN(CC=C)c1nn[nH]n1 ?
Vaccinia pol inh: 60*

What do the screens show for `CCOC(=O)c1c(-c2ccccc2)csc1N`?
Vaccinia pol inh: 94

What do the screens show for `COc1cccc(C2CC(C(F)(F)F)n3ncc(C(=O)N4CCCCC4C)c3N2)c1` (stereo unspecified)?
Vaccinia pol inh: 104

What do the screens show for `COC(=O)CSc1nc(-c2ccccc2)cc(-c2ccccc2)c1C#N`?
Vaccinia pol inh: 99
